The source made the active and inactive calls. Unless noted, the rule behind the calls is not given here.
Columns and labels:
[1] = compounds binding Alexa647 anti-His antibody – biochemical, small-molecule microarray, 635 nm fluorescence, artefact control for SMM control protein annotation, primary screen (AID 1128); conditions: higher = more signal;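 note: score merges feature fluorescence with signal-to-noise for each printed compound spot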
[2] = tested on: Human papillomavirus type 1a E7 protein (residues 1-88); test: HPV1a E7 small-molecule binders, primary screen, biochemical, small-molecule microarray, residues 1-88, 635 nm (AID 1129); conditions: small-molecule microarray binding, fluorescence 635 nm; higher = more signal
[3] = molecular target: Focal adhesion kinase 1 (Homo sapiens) (UniProt Q05397); test: PTK2 protein binding on printed compound slides – biochemical, small-molecule microarray, 635/667 nm fluorescence, BSA, DTT, primary screen (AID 1130); conditions: 635 nm fluorescence, higher = more signal;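 note: composite of spot emission at 667 nm and signal to noise over triplicate slides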
[4] = tested on: Fibrinogen (Alexa647-labelled); test: Alexa647-fibrinogen binding to printed small molecules – biochemical, small-molecule microarray, 635/667 nm fluorescence, artefact control for SMM control-protein annotation, profiling panel (AID 1131); conditions: fibrinogen-A647 binding fluorescence, higher = more signal;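 note: z-score merges 667 nm fluorescence with per-spot signal-to-noise over triplicate slides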
[5] = molecular target: Follistatin (Homo sapiens) (UniProt P19883); test: FST protein binding to printed compounds – biochemical, small-molecule microarray, 635/667 nm fluorescence, primary screen (AID 1132); conditions: 635 nm fluorescence, higher = more signal
[6] = molecular target: Fibroblast growth factor 2 (Homo sapiens) (UniProt P09038); test: basic fibroblast growth factor binding to printed compounds – biochemical, small-molecule microarray, 635/667 nm fluorescence, primary screen (AID 1133); conditions: FGF2, fluorescence 635/667, higher = more signal
[7] = JC-1 mitochondrial potential readout, lung cancer cells – cell-based, A549, JC-1 fluorescence, basal, 24 h, 100 nL, profiling panel (AID 1138); conditions: higher = more signal;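 note: A549 lung adenocarcinoma cells under basal conditions with no added stimulus; test concentration not given here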
[8] = tested on: Lefty1; test: Lefty1 protein binding to printed compounds – biochemical, small-molecule microarray, 635/667 nm fluorescence, primary screen (AID 1139); conditions: fluorescence 635/667, higher = more signal
[9] = tested on: wheat germ agglutinin (Triticum aestivum), Alexa647-labelled; test: Alexa647-WGA lectin binding to printed small molecules – biochemical, small-molecule microarray, 635/667 nm fluorescence, artefact control for SMM control-protein annotation, profiling panel (AID 1140); conditions: WGA-A647 binding, 635 nm fluorescence, higher = more signal;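 note: score merges 667 nm feature emission with signal to noise over triplicate slides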
[10] = molecular target: Luciferin 4-monooxygenase (Photinus pyralis) (UniProt P08659); test: inhibition of purified Photinus pyralis luciferase – biochemical, luminescence, purified enzyme, 2006 set, primary screen (AID 1141); conditions: purified firefly luciferase, SteadyGlo luminescence, 30 min; higher = more signal, called active from +8 up or from −8 down;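 note: cell-free assay with purified firefly luciferase at 100 ng per well in PBS; test concentration not given here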
[11] = tested on: Wnt5a (protein binding on small-molecule microarray); test: small molecules binding Wnt5a protein – biophysical, small-molecule microarray, 635/667 nm fluorescence, primary screen (AID 1142); conditions: 635 nm fluorescence, higher = more signal;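 note: fluorescence read at 667 nm with signal to noise per printed feature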
[12] = ATP-based viability of Huh7 replicon cells – cell-based, CellTiter-Glo luminescence, basal, 48 h, cytotoxicity control for HCV replication inhibitor project, primary screen (AID 1143); conditions: higher = more signal, called active from +8 up or from −8 down;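 note: Huh7 hepatoma cells carrying a hepatitis C replication reporter with no stimulus; test concentration not given here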
[13] = Pseudomonas biofilm growth suppression – PAO1 strain, BacTiter-Glo luminescence, LB-PBS, primary screen (AID 1144); conditions: P. aeruginosa PAO1 biofilm, 12 h, higher = more signal
[14] = basal CRE-LacZ reporter activity in PC12 – cell-based, unstimulated, primary screen (AID 1145); conditions: no forskolin, luminescence, 4.5 h, higher = more signal, called active from +8 up or from −8 down
[15] = forskolin-driven CRE-LacZ activity in PC12 – cell-based, CRE-LacZ reporter, forskolin-stimulated, primary screen (AID 1146); conditions: luminescence, 4.5 h, higher = more signal, called active from +8 up or from −8 down;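 note: PC12 cells with 6xCRE LacZ reporter stimulated by forskolin 10 µM; beta-galactosidase reporter signal reflecting CREB driven transcription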
[16] = molecular target: Streptavidin (Streptomyces avidinii) (UniProt P22629); test: compounds binding control protein streptavidin – biophysical, small-molecule microarray, 635/667 nm fluorescence, artefact control for SMM compound annotation, primary screen (AID 1147); conditions: higher = more signal;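 note: signal reflects streptavidin binding to arrayed compounds as a control protein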
[17] = probe aInhba binding on compound microarray – biochemical, small-molecule microarray, 635/667 nm fluorescence, primary screen (AID 1148); conditions: higher = more signal;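 note: score merges 667nm spot fluorescence with signal-to-noise for antibody binding to printed compounds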
[18] = molecular target: Torsin-1A (Homo sapiens) (UniProt O14656); test: TOR1A wild-type binding on microarray – cell lysate, small-molecule microarray, lysate, 635/667 nm, primary screen (AID 1149); conditions: COS7 hTOR1A-WT lysate, 635 nm fluorescence, higher = more signal
[19] = molecular target: Torsin-1A (Homo sapiens) (UniProt O14656); test: torsin A mutant lysate binding on microarrays – cell lysate, small-molecule microarray, COS7 lysate, 635/667 nm fluorescence, primary screen (AID 1150); conditions: COS7 hTOR1A mutant lysate, 635 nm fluorescence, higher = more signal;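 note: score pools 667 nm emission and signal to noise measuring lysate protein binding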
[20] = tested on: Sonic hedgehog protein (Shh); test: Sonic hedgehog microarray binding compounds – biochemical, small-molecule microarray, 635/667 nm fluorescence, primary screen (AID 1151); conditions: 635 nm fluorescence, higher = more signal;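 note: Shh protein binding to compounds spotted on small-molecule microarray slides; score combines spot fluorescence intensity with signal-to-noise across triplicate slides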

Follistatin (Homo sapiens), sequence (P19883 whole entry, looked up): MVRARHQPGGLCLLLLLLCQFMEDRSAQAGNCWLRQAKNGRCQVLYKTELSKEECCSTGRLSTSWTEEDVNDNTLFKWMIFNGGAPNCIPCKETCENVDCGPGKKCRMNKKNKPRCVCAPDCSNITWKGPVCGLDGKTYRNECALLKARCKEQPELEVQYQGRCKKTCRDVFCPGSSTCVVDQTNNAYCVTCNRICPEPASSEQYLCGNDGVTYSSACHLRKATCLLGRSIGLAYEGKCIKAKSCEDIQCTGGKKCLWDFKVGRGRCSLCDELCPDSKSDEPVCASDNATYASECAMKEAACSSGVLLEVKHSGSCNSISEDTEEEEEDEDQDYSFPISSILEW
Streptavidin (Streptomyces avidinii), sequence (P22629 whole entry, looked up): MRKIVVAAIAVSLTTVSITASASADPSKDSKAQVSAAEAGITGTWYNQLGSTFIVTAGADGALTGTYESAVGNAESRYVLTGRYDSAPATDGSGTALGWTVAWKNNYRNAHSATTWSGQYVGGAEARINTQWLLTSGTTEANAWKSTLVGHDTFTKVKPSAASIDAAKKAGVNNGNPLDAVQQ
Torsin-1A (Homo sapiens), sequence (O14656 whole entry, looked up): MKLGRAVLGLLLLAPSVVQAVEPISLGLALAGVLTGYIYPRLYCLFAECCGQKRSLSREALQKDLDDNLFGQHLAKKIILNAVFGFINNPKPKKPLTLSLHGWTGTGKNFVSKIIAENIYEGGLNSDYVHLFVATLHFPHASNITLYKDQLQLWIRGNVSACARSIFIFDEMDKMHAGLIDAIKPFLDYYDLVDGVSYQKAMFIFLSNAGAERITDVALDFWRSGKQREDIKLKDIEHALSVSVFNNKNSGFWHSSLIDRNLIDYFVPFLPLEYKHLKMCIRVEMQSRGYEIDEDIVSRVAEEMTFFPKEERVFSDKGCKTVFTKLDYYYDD
Fibroblast growth factor 2 (Homo sapiens), sequence (P09038 whole entry, looked up): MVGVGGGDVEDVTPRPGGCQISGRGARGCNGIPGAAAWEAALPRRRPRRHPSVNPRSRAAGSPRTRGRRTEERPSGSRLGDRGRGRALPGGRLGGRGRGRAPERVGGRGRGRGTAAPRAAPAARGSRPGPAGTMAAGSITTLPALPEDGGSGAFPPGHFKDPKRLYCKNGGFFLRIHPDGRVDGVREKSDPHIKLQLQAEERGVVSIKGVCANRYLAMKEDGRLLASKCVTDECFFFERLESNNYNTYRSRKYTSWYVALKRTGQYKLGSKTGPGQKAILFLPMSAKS
Luciferin 4-monooxygenase (Photinus pyralis), sequence (P08659 whole entry, looked up): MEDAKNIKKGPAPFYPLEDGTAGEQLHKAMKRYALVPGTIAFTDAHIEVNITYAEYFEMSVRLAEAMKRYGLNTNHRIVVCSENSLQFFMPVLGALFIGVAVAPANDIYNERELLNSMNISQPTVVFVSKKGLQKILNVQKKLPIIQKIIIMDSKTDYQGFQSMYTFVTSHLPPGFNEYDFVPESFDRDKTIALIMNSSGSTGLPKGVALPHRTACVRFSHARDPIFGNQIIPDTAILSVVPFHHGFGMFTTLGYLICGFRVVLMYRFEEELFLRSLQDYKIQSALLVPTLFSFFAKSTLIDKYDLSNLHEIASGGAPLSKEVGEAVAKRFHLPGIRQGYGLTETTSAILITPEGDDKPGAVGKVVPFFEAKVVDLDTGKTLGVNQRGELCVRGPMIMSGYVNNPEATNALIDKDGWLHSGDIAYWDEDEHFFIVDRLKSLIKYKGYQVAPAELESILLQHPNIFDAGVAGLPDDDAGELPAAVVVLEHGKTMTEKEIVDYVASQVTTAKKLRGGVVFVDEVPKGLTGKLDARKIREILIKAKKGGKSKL
Focal adhesion kinase 1 (Homo sapiens), sequence (Q05397 whole entry, looked up): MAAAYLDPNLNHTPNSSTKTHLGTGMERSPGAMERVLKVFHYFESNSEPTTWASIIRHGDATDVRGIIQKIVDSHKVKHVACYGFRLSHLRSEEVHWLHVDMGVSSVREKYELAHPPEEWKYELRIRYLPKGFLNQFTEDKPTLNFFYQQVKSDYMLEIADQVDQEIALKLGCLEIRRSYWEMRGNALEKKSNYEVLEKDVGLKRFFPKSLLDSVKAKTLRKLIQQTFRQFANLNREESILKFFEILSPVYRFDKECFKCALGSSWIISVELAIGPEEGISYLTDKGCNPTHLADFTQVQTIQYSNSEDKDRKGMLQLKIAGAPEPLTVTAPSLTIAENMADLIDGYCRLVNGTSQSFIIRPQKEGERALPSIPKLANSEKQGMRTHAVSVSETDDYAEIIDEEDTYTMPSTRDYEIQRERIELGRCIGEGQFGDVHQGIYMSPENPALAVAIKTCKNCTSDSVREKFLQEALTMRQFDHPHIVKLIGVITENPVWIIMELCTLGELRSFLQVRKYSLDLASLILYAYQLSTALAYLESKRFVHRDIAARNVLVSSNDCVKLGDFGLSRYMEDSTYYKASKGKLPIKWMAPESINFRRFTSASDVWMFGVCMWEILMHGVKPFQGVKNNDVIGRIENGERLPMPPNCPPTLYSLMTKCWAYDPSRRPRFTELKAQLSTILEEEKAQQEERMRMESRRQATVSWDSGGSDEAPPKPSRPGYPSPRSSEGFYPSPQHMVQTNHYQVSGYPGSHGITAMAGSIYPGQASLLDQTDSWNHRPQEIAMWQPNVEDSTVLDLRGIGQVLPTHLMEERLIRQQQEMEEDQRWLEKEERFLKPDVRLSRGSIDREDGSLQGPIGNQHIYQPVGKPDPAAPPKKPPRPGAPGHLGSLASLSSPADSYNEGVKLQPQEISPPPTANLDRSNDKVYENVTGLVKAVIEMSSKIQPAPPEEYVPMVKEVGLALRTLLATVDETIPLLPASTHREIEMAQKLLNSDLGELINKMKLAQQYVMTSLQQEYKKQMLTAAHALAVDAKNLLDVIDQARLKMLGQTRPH

Row | Structure (SMILES) | composite z-score [1] | composite z-score [2] | composite z-score [3] | composite z-score [4] | composite z-score [5] | composite z-score [6] | z-score [7] | composite z-score [8] | composite z-score [9] | z-score [10] | composite z-score [11] | z-score [12] | z-score [13] | z-score [14] | z-score [15] | composite z-score [16] | composite z-score [17] | composite z-score [18] | composite z-score [19] | composite z-score [20]
1 | N#Cc1ccc(NN2C(C(O)c3ccccc3)C=CC3C(=O)N(c4ccccc4)C(=O)C32)cc1 (stereo not given) | 0.324 | 0.954 | 0.452 | -0.456 | 0.927 | -0.217 | 1.41 | -0.272 | 0.635 | 0.884 (inactive) | 0.213 | 0.574 (inactive) | -0.121 (inactive) | -1.11 (inactive) | 1.06 (inactive) | 0.475 | 0.11 | 0.408 | -0.0163 | -0.67
2 | C=CCNC(=O)[C@H]1[C@@H]2C(=O)O[C@@H](c3ccccc3)[C@@H](c3ccccc3)N2[C@@H](c2ccc(O)cc2)[C@]12C(=O)N(C(=O)OCCOC)c1ccc(C#CC3(O)CCCCCC3)cc12 | 1.23 | 1.18 | 0.737 | 0.485 | 0.759 | 0.678 | 1.14 | 0.218 | 0.764 | -0.991 (inactive) | 0.195 | -1.07 (inactive) | -0.7 (inactive) | -0.465 (inactive) | -0.804 (inactive) | -0.179 | 0.134 | 0.187 | 0.331 | 0.858
3 | CC(C)C[C@H]1NC(=O)[C@H](C)NC(=O)[C@@]23C(=O)N[C@@H](Cc4ccccc4)C2[C@H](C)[C@@]2(C)O[C@H]2C3/C=C/C/C=C\CNC1=O (stereo not given in full) | 0.528 | -0.071 | -0.0739 | -1.65 | 0.321 | -0.28 | 0.141 | 0.253 | 0.649 | -0.8 (inactive) | -0.0392 | 0.288 (inactive) | 0.325 (inactive) | 2.03 (inactive) | -0.0505 (inactive) | -0.442 | -0.176 | -1.09 | 0.0821 | 0.366
4 | CCCC[C@H]1OB(O)C[C@H]2C1=C(COc1ccccc1)Cn1c(=O)n(-c3ccccc3)c(=O)n12 | 0.458 | 0.711 | -0.0229 | 0.333 | 1.1 | 0.302 | -0.0843 | 0.976 | 0.09 | -0.25 (inactive) | 0.0561 | -0.363 (inactive) | -0.127 (inactive) | -0.141 (inactive) | 0.402 (inactive) | 0.0395 | -0.104 | 0.418 | 0.5 | 1.64
5 | CO[C@H]1O[C@H](CO)[C@@H](OC(=O)Nc2cccc(F)c2)[C@H](OC(=O)Nc2ccc3c(c2)OCO3)[C@H]1OC(=O)Nc1ccc2c(c1)OCO2 | 1.62 | 1.26 | 0.807 | 0.884 | 1.32 | 0.819 | -0.358 | 0.9 | 1.15 | -5.24 (inactive) | 0.146 | -2.58 (inactive) | -0.905 (inactive) | 0.195 (inactive) | -0.724 (inactive) | -0.0782 | 0.0155 | 0.967 | 1.2 | 1.52
6 | [N-]=[N+]=NCc1ccccc1C[C@@]1(C(=O)NCCN2CCOCC2)N=C(c2ccc(OCCCO)cc2)O[C@@H]1c1ccccc1CN=[N+]=[N-] | 2.12 | 1.21 | 0.366 | 0.973 | 1.45 | 0.672 | 1.08 | 0.785 | 0.59 | -1.36 (inactive) | 0.784 | -2.99 (inactive) | 0.497 (inactive) | -0.641 (inactive) | -0.781 (inactive) | 0.697 | 0.196 | -0.0348 | 0.472 | 0.619
7 | COC(=O)C(CC#Cc1ccc2c(c1)[C@]1(C(=O)N2)[C@H](C(=O)N2CCc3cc(OC)c(OC)cc3C2)[C@H]2C(=O)O[C@H](c3ccccc3)[C@H](c3ccccc3)N2[C@@H]1c1ccc(O)cc1)C(=O)OC | 2.77 | 1.22 | 0.695 | 0.867 | 1.49 | 1.84 | -1.48 | 1.14 | 0.664 | 8.96 (active) | 0.746 | -3.3 (inactive) | -1.21 (inactive) | 0.0384 (inactive) | -1.12 (inactive) | 0.112 | 0.263 | 0.644 | 0.694 | 1.87
8 | CN(C)C(=O)[C@@]1(CCC(=O)OC(C)(C)C)N=C(c2ccc(OCCCO)cc2)O[C@H]1c1ccccc1N=[N+]=[N-] | 0.546 | 1.32 | 0.162 | 1.04 | 1.45 | 1.58 | 1.15 | 0.722 | 1.01 | -7.12 (inactive) | 1.46 | -1.84 (inactive) | -0.0215 (inactive) | 1.31 (inactive) | -1.33 (inactive) | 1.6 | 0.277 | 1.76 | 2.25 | 0.18
9 | COCCOC(=O)N1C(=O)[C@@]2(c3cc(C#CCCO)ccc31)[C@H](c1ccc(OCCO)cc1)N1[C@H](c3ccccc3)[C@H](c3ccccc3)OC(=O)[C@H]1[C@@H]2C(=O)N1CCc2cc(OC)c(OC)cc2C1 | 1.2 | 1.19 | 0.81 | 0.249 | 1.22 | 1.11 | -0.633 | 1.08 | 0.0877 | -0.856 (inactive) | 0.359 | -0.415 (inactive) | -0.66 (inactive) | -0.231 (inactive) | -0.196 (inactive) | 0.402 | 0.153 | 0.637 | 0.748 | 1.37

— PubChem BioAssay
